These results are taken from PubChem BioAssay (Tox21).

Records with an inconclusive call do not appear. A call without a number means that no potency is given here. Activity calls are given as the source filed them. Unless noted, calls come from the whole dose curve; as a rule, active = well fitted curve in the direction sought with a large enough effect in the repeat runs; inconclusive = weak or mixed curves; inactive = no such curve, though single readings can be large; an effect the other way counts as inactive or inconclusive.

One assay in a line: qHTS assay to identify small molecule agonists of the sonic hedgehog signaling (Shh) pathway - cell viability counter screen (AID 1259366). Note: nearly all actives have a fitted effect of over 50% in size. Note: potency is the fitted concentration of half-maximal effect. The following applies: NIH/3T3 Gli1-Luc viability, CellTiter-Fluor, 24 h; series mostly up to 92.4 µM. The procedure, abridged: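 CellTiter-Fluor fluorescence read-out, 1 hr at 37C, added after 23hr compound exposure. Cells: 3T3 Gli1-Luc, an NIH/3T3 clone with stably integrated Gli1-Luc reporter, plated 4hr before compound.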
A general note: Quantitative high-throughput screening tests each substance at several concentrations.
For the molecule `O=C(/C=C/c1ccccc1)OCCc1ccccc1`, the Potency result was “inactive”.
Regarding `CCCCCCCCC(CCCCCC)C(=O)O` (configuration not stated), the Potency entry is “inactive”.
Same read-out and setting: with `Cc1ccco1` the entry was “inactive”; with `CC1(C)[C@H](C(=O)O)N2C(=O)C[C@H]2S1(=O)=O`, “inactive”.
Turning to `CO/N=C(/C(=O)N[C@@H]1C(=O)N2C(C(=O)O)=C(COC(N)=O)CS[C@H]12)c1ccco1`, the Potency result is “inactive”.
On to `C=CC(=O)[O-].C=CC(=O)[O-].[Zn+2]`, for which the Potency was 53.2 µM (active).
Still for that read-out and setting: with `O=C1c2ccccc2C(=O)C1c1ccc(Br)cc1` the entry was “inactive”; with `CCC(OCCCOC)OC(C)=O` (configuration not stated), “inactive”.
Still for that read-out and setting: with `COC(=O)CS` the entry was “inactive”.

The next assay is described as follows: qHTS assay to identify small molecule antagonists of the sonic hedgehog signaling (Shh) pathway - cell viability counter screen (AID 1259367). Note: nearly all actives have a fitted effect of over 55% in size. The following applies: NIH/3T3 Gli1-Luc viability, CellTiter-Fluor, 24 h; series mostly up to 92.4 µM. The procedure, abridged: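 Tox21 library chemicals were tested on a Gli1-Luc NIH/3T3 clone (2,000 cells/well) stimulated by conditioned medium; viability was quantified as fluorescence from CellTiter-Fluor reagent added at 23 hr.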
In the case of `O=c1[nH]c2ccc(Cl)cc2o1`, the Potency result was “inactive”.
On the same count and under the same terms, with `Cc1ccc(C(C)(C)O)cc1` the entry was “inactive”; with `CCCC(=O)C(=O)O`, “inactive”.
On the same count and under the same terms, with `CC(C)=CCC1C(=O)N(c2ccccc2)N(c2ccccc2)C1=O` the entry was “inactive”; with `CCOC(=O)/C=C/C(=O)OCC`, “inactive”.
Still for that read-out and setting: with `Cc1ccc(CO)cc1` the entry was “inactive”; with `O=C(OC(=O)c1ccccc1)c1ccccc1`, “inactive”.
With `CC(C)=CCC/C(C)=C/CC/C(C)=C/CCC(=O)OC/C=C(\C)CCC=C(C)C`, the Potency entry was “inactive”.
Still for that read-out and setting: with `O[C@@H]1CO[C@H]2[C@@H]1OC[C@@H]2O` the entry was “inactive”; with `CCCCC(CC)CN` (configuration not stated), “inactive”.
In the case of `COc1cc(C(=O)NCCCCCC(=O)O)cc(OC)c1OC`, the Potency entry is “inactive”.
Still for that read-out and setting: with `CC(CCC(=O)O)C(=O)O` (configuration not stated) the entry was “inactive”; with `CCC1NC(=O)c2cc(S(N)(=O)=O)c(Cl)cc2N1` (configuration not stated), “inactive”.
As for `O=C1NCCN1CCO`, the Potency entry was “inactive”.
Take `C1COC1`: the Potency result is “inactive”.
Still for that read-out and setting: with `CCn1cc(C(=O)O)c(=O)c2cc(F)c(N3CCNCC3)cc21` the entry was “inactive”.
Consider `CO[C@]1(NC(=O)CSC(F)F)C(=O)N2C(C(=O)O)=C(CSc3nnnn3CCO)CO[C@H]21`, for which the Potency entry is “inactive”.
Regarding `O=C(O)CCCCCCCCCCCBr`, the Potency result is “inactive”.
On the same count and under the same terms, with `CCC(=O)OC` the entry was “inactive”.
The same measure, in the same setting: with `CCC(C)(C)OC` the entry was “inactive”; with `CC(C)=CC(=O)C=C(C)C`, “inactive”.
Same read-out and setting: with `CC(=O)OCC(=O)NCCCOc1cccc(CN2CCCCC2)c1` the entry was “inactive”.
Take `CCCCCCCCCI`: the Potency result was “inactive”.
Turning to `CCc1ccccc1`, the Potency result is “inactive”.
`Cc1ccccc1S`: the Potency entry was “inactive”.
Turning to `Cc1cscn1`, the Potency result is “inactive”.
Turning to `N#CCc1ccc(Cl)cc1Cl`, the Potency result is “inactive”.
On the same count and under the same terms, with `CCCCCC[C@@H](O)C/C=C\CCCCCCCC(=O)O` the entry was “inactive”.
On the same count and under the same terms, with `Cc1cc(C)c(N)cc1C` the entry was “inactive”; with `C=CC(C)(CCC=C(C)C)OC(=O)CC(C)C` (configuration not stated), “inactive”; with `O=C(/C=C/c1ccccc1)OCCc1ccccc1`, “inactive”.
Turning to `CCCCCCCCC(CCCCCC)C(=O)O` (configuration not stated), the Potency entry was “inactive”.
On the same count and under the same terms, with `Cc1ccco1` the entry was “inactive”; with `CC1(C)[C@H](C(=O)O)N2C(=O)C[C@H]2S1(=O)=O`, “inactive”.
On the same count and under the same terms, with `CO/N=C(/C(=O)N[C@@H]1C(=O)N2C(C(=O)O)=C(COC(N)=O)CS[C@H]12)c1ccco1` the entry was “inactive”; with `O=C1c2ccccc2C(=O)C1c1ccc(Br)cc1`, “inactive”.
On the same count and under the same terms, with `CCC(OCCCOC)OC(C)=O` (configuration not stated) the entry was “inactive”.
On to `COC(=O)CS`, for which the Potency entry was “inactive”.

The nature of the next assay: qHTS assay to identify small molecule agonists of the sonic hedgehog signaling (Shh) pathway (AID 1259368; calls by dose curve;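 note: NIH/3T3-derived 3T3Gli1-Luc cells carrying a stable Gli1-driven firefly luciferase reporter; nearly all actives have a fitted effect of over 15% in size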). As to conditions: NIH/3T3 Gli1-Luc reporter, luciferase, 24 h; series mostly up to 92.4 µM. The procedure, abridged: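 Following a 24 hr incubation with DMSO-dissolved compounds at 37 C, 5% CO2, Gli1-Luc NIH/3T3-derived cells received luciferase reagent for 30 min at room temperature prior to luminescence measurement.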
In the case of `O=c1[nH]c2ccc(Cl)cc2o1`, the Potency result was “inactive”.
The same measure, in the same setting: with `Cc1ccc(C(C)(C)O)cc1` the entry was “inactive”; with `CCCC(=O)C(=O)O`, “inactive”; with `CC(C)=CCC1C(=O)N(c2ccccc2)N(c2ccccc2)C1=O`, “inactive”.
`CCOC(=O)/C=C/C(=O)OCC`: the Potency entry was “inactive”.
Still for that read-out and setting: with `Cc1ccc(CO)cc1` the entry was “inactive”.
In the case of `O=C(OC(=O)c1ccccc1)c1ccccc1`, the Potency entry was “inactive”.
Same read-out and setting: with `CC(C)=CCC/C(C)=C/CC/C(C)=C/CCC(=O)OC/C=C(\C)CCC=C(C)C` the entry was “inactive”; with `O[C@@H]1CO[C@H]2[C@@H]1OC[C@@H]2O`, “inactive”.
On to `CCCCC(CC)CN` (configuration not stated), for which the Potency result was “inactive”.
For `COc1cc(C(=O)NCCCCCC(=O)O)cc(OC)c1OC`, the Potency entry was “inactive”.
On the same count and under the same terms, with `CC(CCC(=O)O)C(=O)O` (configuration not stated) the entry was “inactive”; with `CCC1NC(=O)c2cc(S(N)(=O)=O)c(Cl)cc2N1` (configuration not stated), “inactive”; with `O=C1NCCN1CCO`, “inactive”.
As to `C1COC1`, the Potency result is “inactive”.
The same measure, in the same setting: with `CCn1cc(C(=O)O)c(=O)c2cc(F)c(N3CCNCC3)cc21` the entry was “inactive”; with `CO[C@]1(NC(=O)CSC(F)F)C(=O)N2C(C(=O)O)=C(CSc3nnnn3CCO)CO[C@H]21`, “inactive”; with `O=C(O)CCCCCCCCCCCBr`, “inactive”.
Still for that read-out and setting: with `CCC(=O)OC` the entry was “inactive”; with `CCC(C)(C)OC`, “inactive”; with `CC(C)=CC(=O)C=C(C)C`, “inactive”.
Regarding `CC(=O)OCC(=O)NCCCOc1cccc(CN2CCCCC2)c1`, the Potency entry was “inactive”.
On the same count and under the same terms, with `CCCCCCCCCI` the entry was “inactive”; with `CCc1ccccc1`, “inactive”.
Same read-out and setting: with `Cc1ccccc1S` the entry was “inactive”; with `Cc1cscn1`, “inactive”; with `N#CCc1ccc(Cl)cc1Cl`, “inactive”.
Consider `CCCCCC[C@@H](O)C/C=C\CCCCCCCC(=O)O`, for which the Potency entry was “inactive”.
Still for that read-out and setting: with `Cc1cc(C)c(N)cc1C` the entry was “inactive”.
In the case of `C=CC(C)(CCC=C(C)C)OC(=O)CC(C)C` (configuration not stated), the Potency entry was “inactive”.
Still for that read-out and setting: with `O=C(/C=C/c1ccccc1)OCCc1ccccc1` the entry was “inactive”.
Consider `CCCCCCCCC(CCCCCC)C(=O)O` (configuration not stated), for which the Potency result was “inactive”.
On to `Cc1ccco1`, for which the Potency result was “inactive”.
On the same count and under the same terms, with `C[C@H]1c2cccc(O)c2C(O)=C2C(=O)[C@]3(O)C(O)=C(C(N)=O)C(=O)[C@@H](N(C)C)[C@@H]3[C@@H](O)[C@@H]21` the entry was “inactive”; with `CC1(C)[C@H](C(=O)O)N2C(=O)C[C@H]2S1(=O)=O`, “inactive”.
Same read-out and setting: with `CO/N=C(/C(=O)N[C@@H]1C(=O)N2C(C(=O)O)=C(COC(N)=O)CS[C@H]12)c1ccco1` the entry was “inactive”; with `C=CC(=O)[O-].C=CC(=O)[O-].[Zn+2]`, “inactive”.
Turning to `O=C1c2ccccc2C(=O)C1c1ccc(Br)cc1`, the Potency result was “inactive”.
Turning to `CCC(OCCCOC)OC(C)=O` (configuration not stated), the Potency result was “inactive”.
On the same count and under the same terms, with `COC(=O)CS` the entry was “inactive”.
